Assay outcomes: PubChem, National Center for Advancing Translational Sciences (NCATS)
Rows were chosen to be rich in hits. Some 2.8% of all compounds tested hit in one or more screens of this group.
PI5P4Ka inh = qHTS for Inhibitors of phosphatidylinositol 5-phosphate 4-kinase (PI5P4K). max response, %. AID 652105, 2013. Phosphatidylinositol 5-phosphate 4-kinase type-2 alpha (Homo sapiens), P48426. actives 1.2% (n = 330,000). PI5P4Kalpha enzyme, ADP-Glo luminescence, 60 min; hits give low values; active means max response of -50% or lower; inconclusive means between -30% and -50%; inactive means -30% or higher; further: value at the top dose of about 77 µM
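PI5P4Kalpha ADP-Glo assay; 5 microM ATP final; 60 min RT reaction; HEPES pH 7.4/EGTA/CHAPS, 5% DMSO; controls lacking substrate or enzyme; luminescent end-point.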
Pol eta inh = qHTS for Inhibitors of Polymerase Eta; DNA polymerase eta (Homo sapiens), Q9Y253; recombinant Pol eta, fluorescent DNA replication assay; Potency, µM (doses to about 114 µM), usual class: inhibitors; actives 1.2% (n = 390,000); AID 588591, 2011
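Fluorescent replication assay: 50 nM final substrate added after a 15 min room-temperature compound preincubation with 10 nM enzyme. Signal taken at 0 min and again at 10 min.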
Pol beta inh = qHTS Assay for Inhibitors of DNA Polymerase Beta. P06746. Pol beta primer extension/strand displacement, fluorescence kinetic. Potency, µM (top dose mostly 114 µM), most hits filed as inhibitors. actives 1.3% (n = 340,000)
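Preincubation: enzyme (10 nM) with compound, 15 min, RT. Reaction: substrate added to 50 nM final. Reads: 0 and 10 min. Analysis: normalized, Hill fit.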
POLK inh = qHTS for Inhibitors of Polymerase Kappa; Potency, µM (top dose mostly 107 µM), usual class: inhibitors; purified Pol kappa, fluorescent DNA synthesis assay, 10 min; actives 0.53% (n = 400,000)
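Here, compound and 10 nM enzyme are combined for 15 min at room temperature; adding 50 nM substrate (final) starts DNA synthesis, tracked by fluorescence at 0 and 10 min against buffer-only wells.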
Pol iota inh = qHTS for Inhibitors of Polymerase Iota; Potency, µM (highest dose often 115 µM), usual class: inhibitors; actives 1% (n = 390,000); Pol iota fluorescent replication assay, 10 min; DNA polymerase iota (Homo sapiens), Q9UNA4
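Pol iota at 10 nM preincubated 15 min with compounds at room temperature; reaction started with fluorescent substrate, 50 nM final. Fluorescence read kinetically at 0 and 10 min; buffer-only wells as negative control.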
FEN1 inh = qHTS Assay for the Inhibitors of Human Flap endonuclease 1 (FEN1). Recombinant FEN1 flap cleavage, fluorescence, 15 min. Potency, µM (top dose mostly 114 µM), most hits filed as inhibitors. actives 0.35% (n = 390,000); further: nearly all actives have a fitted effect of over 65% in size
Target sequence (P39748 whole entry, looked up): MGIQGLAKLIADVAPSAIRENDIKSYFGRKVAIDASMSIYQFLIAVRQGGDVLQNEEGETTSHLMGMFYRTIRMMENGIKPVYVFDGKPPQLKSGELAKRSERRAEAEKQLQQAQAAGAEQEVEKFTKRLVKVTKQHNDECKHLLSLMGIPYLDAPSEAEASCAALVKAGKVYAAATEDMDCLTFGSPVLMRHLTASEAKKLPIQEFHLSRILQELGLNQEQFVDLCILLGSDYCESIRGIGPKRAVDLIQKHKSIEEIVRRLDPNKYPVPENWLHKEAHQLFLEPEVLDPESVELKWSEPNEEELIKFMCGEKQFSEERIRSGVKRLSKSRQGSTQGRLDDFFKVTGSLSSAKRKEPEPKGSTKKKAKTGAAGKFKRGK
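With each library titrated from low to high concentration, compounds met 10 nM FEN1 for 15 min at room temperature before 50 nM substrate was added; readings at 0 and 15 min fed four-parameter Hill curve fits.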
A number is an active result. Unless noted, the call rests on the fitted dose curve; in most records, active means well fitted curve in the direction sought with a large enough effect; inconclusive means small, poorly fitted or top-dose-only effect, or another doubt; inactive means no such curve, though single readings can be large; an effect the other way counts as inactive or inconclusive.

`COc1ccccc1-c1cc(-n2ccnc2)ncn1` gave POLK inh inactive.
Screening C=C1c2cccc(O)c2C(=O)C2C(=O)[C@]3(O)C(=O)C(C(N)=O)C(=O)[C@@H](N(C)C)[C@@H]3[C@@H](O)[C@H]12 (some centres undefined) returned PI5P4Ka inh -71, Pol eta inh inconclusive, POLK inh inconclusive, Pol iota inh 1.3µM and FEN1 inh 14µM.
CC1/C=C/C=C/C=C/C=C/C=C/C=C/C=C/C(OC2OC(C)C(O)C(N)C2O)CC2O[C@@](O)(CC(O)CC(O)C(O)CCC(O)CC(O)CC(=O)OC(C)[C@H](C)C1O)CC(O)C2C(=O)O (some centres undefined) was read as POLK inh 3.55µM.
CC(C)(C)c1[nH]nc2c1C(c1ccncc1)C(C#N)=C(N)O2 (centres undefined) was read as PI5P4Ka inh -51, Pol eta inh inactive, Pol beta inh inactive, POLK inh inactive, Pol iota inh inactive and FEN1 inh inactive.
Screening Cc1noc(C)c1N=Nc1ccc(Br)cc1C(=O)O returned PI5P4Ka inh inactive, Pol eta inh inactive, Pol beta inh inactive, POLK inh inactive, Pol iota inh inactive and FEN1 inh inactive.
For Cc1nc2oc3c(NCc4ccccc4)ncnc3c2c2c1COC(C)(C)C2 the results were PI5P4Ka inh inactive, Pol eta inh 14µM, Pol beta inh inactive, POLK inh inactive, Pol iota inh inactive and FEN1 inh inactive.
For CN(C(=O)c1cc2sccc2n1C)C1CCCCC1 the results were Pol eta inh inactive, Pol beta inh inactive, POLK inh inactive, Pol iota inh inactive and FEN1 inh inactive.
`Cn1cc(C(=O)N/N=C/C2=C(N3CCOCC3)C(=C/c3ccc([N+](=O)[O-])cc3)/CC2)ccc1=O` gave PI5P4Ka inh inconclusive, Pol eta inh inconclusive, POLK inh inactive, Pol iota inh 50.1µM and FEN1 inh inactive.
Screening CCNC(=O)NC(=O)COc1ccccc1C#N returned Pol eta inh inactive, Pol beta inh inactive, POLK inh inactive, Pol iota inh inactive and FEN1 inh inactive.
Screening CCOC(=O)c1c2c3c(c(Cl)ccc3[nH]c1=O)C(=O)c1ccccc1-2 returned PI5P4Ka inh inactive, Pol eta inh 79µM, Pol beta inh inconclusive, POLK inh inconclusive, Pol iota inh inconclusive and FEN1 inh inactive.
Screening CCN(CC)C(=O)C1CCCN(c2ncnc3c2c(-c2ccccc2)cn3-c2cccc(C)c2)C1 (centres undefined) returned Pol eta inh inactive, Pol beta inh inactive, POLK inh inactive, Pol iota inh inactive and FEN1 inh inactive.
Screening O=C(O)c1ccc(COc2ccccc2[N+](=O)[O-])o1 returned PI5P4Ka inh inactive, Pol eta inh 13µM, Pol beta inh inconclusive, POLK inh inactive, Pol iota inh inactive and FEN1 inh inactive.
`CCOC(=O)C1Nc2ccccc2C2C(O)C(O)CC12` (centres undefined) gave PI5P4Ka inh inactive, Pol eta inh inactive, POLK inh inactive, Pol iota inh 25µM and FEN1 inh inactive.
For c1coc(-c2nc(-c3ccco3)c(-c3ccco3)nc2-c2ccco2)c1 the results were Pol eta inh 4µM, Pol beta inh 2.5µM, POLK inh 8.9µM, Pol iota inh inconclusive and FEN1 inh 35µM.
Screening O=C1c2ccccc2C(=Cc2cccnc2)c2ccccc21 returned PI5P4Ka inh -54 and Pol eta inh inactive.
For O=C1OC(c2ccc(F)cc2)=C/C1=C\c1ccc(O)cc1 the results were PI5P4Ka inh inactive, Pol eta inh inactive, Pol beta inh inactive, POLK inh inactive, Pol iota inh inactive and FEN1 inh inactive.
Screening COc1ccc(/C=C/C(=O)NCCSCc2ccco2)cc1OC returned PI5P4Ka inh inactive, Pol eta inh inactive, Pol beta inh inactive, POLK inh inactive, Pol iota inh 71µM and FEN1 inh inactive.
